# An excerpt weighted towards active compounds, which were near 9.2% of everything screened.
# NPC1 prom act: activates the NPC1 promoter | Huh7 NPC1 promoter luciferase reporter, 24 h | Potency, µM (top dose mostly 9.22 µM), for inactives: at the highest dose activation, usual class: activators | 320,000 compounds, 2.4% hits; further: % of control where 0% means no effect; nearly all actives have a fitted effect of over 60% in size
#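 NPC1 promoter–luciferase Huh7 cells; 24 h compound; luminescence.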
# SMN2 splice up: SMN2 splice variant enhancement; HEK293 SMN2-luciferase splicing reporter, luminescence, 30-36 h; 210,000 compounds, 2.8% hits; Potency, µM (highest dose often 46.1 µM), for inactives: at the highest dose activity change, positive = activation, usual class: activators; AID 1458; further: % of control where 0% means no effect; nearly all actives have a fitted effect of over 55% in size
#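 HEK293 cells carry an SMN2 minigene-luciferase reporter in which exon 7 inclusion puts luciferase in frame. Cells were seeded at 2000 cells/well, attached for 10-12 hours, then exposed to compounds for 30-36 hours at 37C before ONE-Glo luminescence.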
# FLuc counter: inhibits or activates purified firefly luciferase, miR-21 counter-screen; P08659; purified FLuc, Km substrates, luminescence inhibition; Potency, µM (highest dose often 57.5 µM), for the others: at the top dose activity change, negative = inhibition, most hits filed as inhibitors; 360,000 compounds, 6.9% hits;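 further: plate controls were vehicle for no effect and reference inhibitor for full effect; nearly all actives have a fitted effect of over 55% in size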
# Target sequence (P08659 whole entry, looked up): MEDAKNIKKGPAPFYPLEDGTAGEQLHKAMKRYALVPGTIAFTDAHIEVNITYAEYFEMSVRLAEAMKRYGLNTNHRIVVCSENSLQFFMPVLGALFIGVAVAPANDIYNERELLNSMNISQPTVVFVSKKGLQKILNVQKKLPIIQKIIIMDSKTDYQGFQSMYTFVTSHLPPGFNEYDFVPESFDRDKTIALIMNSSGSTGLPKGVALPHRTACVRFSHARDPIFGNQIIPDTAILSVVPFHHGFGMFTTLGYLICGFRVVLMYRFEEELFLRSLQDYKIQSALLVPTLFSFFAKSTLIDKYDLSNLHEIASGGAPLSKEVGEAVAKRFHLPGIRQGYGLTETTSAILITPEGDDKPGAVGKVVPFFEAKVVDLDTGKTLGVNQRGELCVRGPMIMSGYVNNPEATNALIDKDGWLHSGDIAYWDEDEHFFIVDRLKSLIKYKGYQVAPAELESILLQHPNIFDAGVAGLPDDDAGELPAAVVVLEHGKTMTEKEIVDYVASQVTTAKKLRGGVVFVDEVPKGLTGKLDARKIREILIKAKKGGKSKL
#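 Purified P. pyralis luciferase (10nM final) with 10uM D-luciferin and 10uM ATP (Km levels) in 50mM Tris acetate pH 7.5, 10mM Mg acetate, 0.01% Tween-20, 0.05% BSA; qHTS 6-point titration, ~60 µM downward; luminescence read.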
# ELG1 repair inh: blocks ELG1-dependent DNA repair in HEK293T cells; Potency, µM (top dose mostly 46.1 µM), without a hit: at the top dose activity change, negative = inhibition, hits mostly inhibitors; AID 504467; HEK293T ELG1-luciferase reporter, luminescence, 16 h; DNA damage induced by 5-fluorouridine; 330,000 compounds, 2.3% hits; further: on the % scale 0 is the no-effect control and ±100 the full control effect; nearly all actives have a fitted effect of over 55% in size
#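 Luminescence from the luciferase reporter, measured 30 min after ONE-Glo reagent at room temperature, was the read-out. Beforehand, 2,000 cells per well were exposed for 16 hr at 37 °C to 5-fluorouridine together with compound or vehicle.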
# Rab9 prom act: activates the Rab9 promoter. Huh7 Rab9 promoter-luciferase reporter, luminescence, 24 h. Potency, µM (doses to about 9.22 µM), for the others: at the top dose activation, negative = inhibition, hits mostly activators. 320,000 compounds, 2.8% hits; further: % of control where 0% means no effect; nearly all actives have a fitted effect of over 60% in size
#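 Huh7 cells stably carrying a Rab9 promoter-luciferase reporter, 1500 cells per well in OP-MEM I with 10% FBS, treated with compound 24 hours at 37C. Luciferase activity read by luminescence after 10 minutes with Amplite reagent.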
# ELG1 genotoxic: inducers of genotoxicity in HEK293T ELG1-luciferase cells; HEK293T ELG1-luciferase reporter, luminescence, 16 h; Potency, µM (doses to about 46 µM), inactives show top-dose activity change, positive = activation, most hits filed as activators; 330,000 compounds, 1.3% hits; AID 504466; further: % of control where 0% means no effect; nearly all actives have a fitted effect of over 60% in size
#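 Quantitative HTS format in 1536-well plates. HEK293T ELG1-luciferase reporter cells receive test compound and are incubated 16 hr at 37 °C, 5% CO2; ONE-Glo added, 30 min room temperature, then luminescence read.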
# * hit, by the source's call; ? = inconclusive; . = no result given; [ ] = remark or other dose. The call rests on the fitted dose curve; in most records, active means well fitted curve in the direction sought with a large enough effect; inconclusive means small, poorly fitted or top-dose-only effect, or another doubt; inactive means no such curve, though single readings can be large; an effect the other way counts as inactive or inconclusive. Potency means the concentration at half of the fitted maximal effect.
SMILES,NPC1 prom act,SMN2 splice up,FLuc counter,ELG1 repair inh,Rab9 prom act,ELG1 genotoxic
Cc1noc(C)c1C(=O)Nc1ccc2ccccc2c1,2%,.,?,?,1%,?
Cc1c(NC(=O)c2cccc(NC(=O)c3ccco3)c2)cccc1C(=O)O,-3%,8%,19µM*,11%,3%,0%
CCOc1ccc(-c2cc(-c3nc(-c4ccc(OC)c(OC)c4)no3)[nH]n2)cc1,.,.,19µM*,.,.,.
CC(C)Oc1ccc(S(=O)(=O)N2CCOCC2)cc1NC(=O)CCCSc1ccccc1,0%,.,-2%,?,-7%,-4%
O=C(NCCN1C(=O)C2C3C=CC(C3)C2C1=O)Nc1ccccc1 (centres undefined),3%,-13%,-6%,?,1%,12%
COc1ccc(-c2cc(-c3ccc(OC)c(OC)c3)n[nH]2)c(O)c1,?,22µM*,5.4µM*,?,?,5.8µM*
Cc1ccc(C(=O)OCC(=O)c2ccc(CC(=O)N3CCOCC3)s2)c(C)c1,1%,.,17µM*,22%,-1%,1%
Cc1cccc(-n2nnnc2SCC(=O)c2cc(C)n(Cc3ccco3)c2C)c1,11%,-22%,-12%,10%,9%,5%
Cc1csc(NC(=O)CCNC(=O)c2ccccc2Cl)n1,-3%,3%,-3%,-12%,0%,0%
O=C(c1c[nH]c2ccccc12)N1CCN(c2ccccc2)CC1,-1%,14%,-16%,4%,14%,-5%
COc1ccc(N2CCN(C(=O)c3cccc(NC(=O)c4nsc5ccccc45)c3)CC2)cc1,.,.,9.5µM*,.,.,.
O=C(Nc1nnc(-c2ccccc2)s1)c1ccc(F)cc1,?,?,-12%,?,1.4µM*,?
COc1cc(/C=C(\C#N)C(=O)N2CCc3ccccc32)ccc1O,-1%,.,17µM*,11%,-7%,0%
COc1cccc([C@@H]2Oc3ccc(OC)cc3C(=O)[C@H]2OC(=O)NCCc2ccc(OC)c(OC)c2)c1,.,11µM*,.,.,.,.
COc1ccc(/C=N/NC(=O)c2ccc(COc3ccccc3Cl)o2)c(OC)c1C,-6%,-8%,3%,-12%,-7%,14%
CC(CNC(=O)c1csc2c1CCCCC2)c1ccccc1 (centres undefined),.,11µM*,15µM*,.,.,.
Cc1ccnc(NC(=O)CNC(=O)Cc2cccc3ccccc23)c1,6%,.,24µM*,?,-1%,15µM*
Cc1ccc2oc(-c3cccc(NC(=O)C4CCCO4)c3)nc2c1 (centres undefined),18%,13µM*,4.3µM*,?,18%,21µM*
COC(=O)Nc1nnc(-c2ccccc2OC)s1,3.5µM*,.,11µM*,?,2.2µM*,?
COc1ccc(S(=O)(=O)N2CCCCC2)cc1NC(=O)c1c(F)cccc1Cl,3%,.,-2%,-5%,1%,1%
Nc1nc2ccc(C(=O)N3CCCCC3)cc2s1,1%,.,-11%,-2%,0%,8%
O=C1C2C3C=CC(C3)C2C(=O)N1c1ccc2ccccc2n1 (centres undefined),1%,-1%,?,20%,2%,1%
CCN(CC)c1ccc(/C=C(/C#N)C(=O)NCc2ccccc2)o1,23%,.,24µM*,?,?,15%
Cc1cc(C)c[n+](C(C)C(=O)c2ccc(Cl)cc2)c1 (centres undefined),-5%,.,0%,1%,1%,-3%
O=C(NCCc1ccc(Cl)cc1)c1ccc2c(c1)N(Cc1ccccc1)CCS2,.,?,-18%,.,.,.
SMILES,NPC1 prom act,SMN2 splice up,FLuc counter,ELG1 repair inh,Rab9 prom act,ELG1 genotoxic
Nn1c(CSc2ccccn2)nc2ccccc2c1=O,4µM*,11µM*,19µM*,?,?,?
Cc1ccc([N+](=O)[O-])cc1S(=O)(=O)N(C)C,0%[46.1 µM],-6%,.,.,2%[46.1 µM],.
O=C(O)c1cccc(COc2ccc3c(c2)CCC3)c1,3.5µM*,.,0.067µM*,?,3.2µM*,?
O=C(Nc1cccc(-c2nc3ccccc3s2)c1)c1ccc2c(c1)OCO2,14%,-4%,12µM*,-12%,-2%,1%
COc1cc(OC)cc(C(=O)NNC(=O)c2ccccn2)c1,-4%,.,3%,?,-4%,?
Cc1nc2ccccc2c2oc(C(=O)N3CCC(N4CCCCC4)CC3)cc12,-1%,11%,-1%,-1%,-12%,7%
COc1ccc(-c2cn3ccccc3n2)cc1[N+](=O)[O-],4µM*,11µM*,1.7µM*,?,1.4µM*,?
O=C(Nc1cccc([N+](=O)[O-])c1)N1CCCc2ccccc21,1%,.,0%,?,9%,16%
COc1ccc(-c2[nH]c3ccccc3c2SCCNC(=O)c2ccccc2)cc1,-5%,-49%,-8%,16µM*,-10%,-20%
CCc1ccc(Nc2nnc(SC3CCOC3=O)s2)cc1 (centres undefined),-1%,3%,21µM*,?,-5%,4%
Cc1ccccc1C(=O)N1CCN(c2ccc(NC(=O)c3ccc4c(c3)OCO4)cc2)CC1,-6%,.,2%,5.8µM*,-11%,-20%
Cc1ccc(O)c(N=Cc2sc3ccccc3c2Cl)c1,16%,-7%,1.5µM*,?,21%,3%
CCOC(=O)c1nn(-c2ccc(F)cc2)c(=O)cc1OCC(=O)Nc1ccc(F)c(F)c1,-9%,.,2%,17%,-1%,6%
CCOC(=O)c1c(C)[nH]c(C(=O)OCCOc2ccc(Cl)cc2)c1C,17%,15%,-17%,?,10%,?
Cc1cc(C)nc(N/N=C/C2=C(N3CCOCC3)C(=C/c3ccccc3)/CC2)n1,1%,-105%,-2%,16µM*,0%,-15%
O=C(NCCc1ccccc1)c1cc(-c2ccc(Br)cc2)on1,.,-7%,-7%,.,.,.
c1ccc2c(c1)[nH]c1ccccc12,.,-3%,.,.,.,.
Cc1ccccc1C(=O)Nc1ccc2c(c1)OCO2,0.45µM*,0.79µM*,4.8µM*,?,0.45µM*,1.6µM*
O=C(O)c1cccc(NC(=O)c2cc(NC(=O)c3ccccc3)cc(NC(=O)c3ccccc3)c2)c1,0%,.,?,18%,3%,6%
COc1cc([N+](=O)[O-])cc(/C=N/NC(=O)c2cncc(Br)c2)c1O,-8%,.,-12%,23µM*,-3%,5%
COc1ccc(-c2cc(-c3ccccc3O)[nH]n2)cc1OC,?,?,2.4µM*,?,4µM*,21µM*

# Source: PubChem BioAssay (National Center for Advancing Translational Sciences (NCATS))
